Source: PubChem
Compounds with a hit are over-represented: about 1.8% of the library has one in this group of screens.
TCR activator: Activators of T cell receptors: qHTS campaign. Potency, µM (top dose mostly 9.22 µM), for the others: top-dose activation of IL-2 secretion, usual class: activators. 330,000 tested, under 10 active. primary human leukocytes, anti-CD3, IL-2 HTRF, 48 h; note: % of control where 0% means no effect
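Activity was scored as IL-2 release from primary human leukocytes given only a TCR signal (a-CD3 beads) plus compound for 48 hr. Detection used a two-antibody HTRF format read at 665nm.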
ClpP mod: qHTS Assay for Activators of ClpP | ATP-dependent Clp protease proteolytic subunit (Bacillus subtilis (strain 168)), P80244 | Potency, µM (titrated, usually from 57.5 µM), for the others: top-dose activity change, negative = active | 340,000 tested, 1.9% active | AID 651965, 2013 | purified B. subtilis ClpP, FRET peptide cleavage, 20 min; active = well fitted falling curve with a large enough effect; inconclusive = small, poorly fitted or top-dose-only effect; inactive = no such curve, though single readings can be large or run the other way; note: potency is the fitted concentration of half-maximal effect; the source files actives as falling curves though it sought activators and does not explain the sign; nearly all actives have a fitted effect of over 65% in size
Target sequence (P80244 whole entry, looked up): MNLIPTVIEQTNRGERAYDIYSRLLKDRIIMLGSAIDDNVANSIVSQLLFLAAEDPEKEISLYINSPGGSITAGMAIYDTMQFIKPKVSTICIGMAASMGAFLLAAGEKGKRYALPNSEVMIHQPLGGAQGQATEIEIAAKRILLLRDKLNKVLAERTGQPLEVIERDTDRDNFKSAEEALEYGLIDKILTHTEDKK
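Buffer: 100 mM Tris/HCl pH8, 100 mM KCl, 0.05% low protease BSA, 2.5% glycerol, 0.01% Tween-20. ClpP 10 microg/mL final; 20 min RT; delta FRET normalized to ADEP and DMSO controls.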
A-T KAP1 phos: qHTS Assay for Identifying a Potential Treatment of Ataxia-Telangiectasia. F2112 A-T fibroblasts, KAP-1 phosphorylation AlphaLISA; neocarzinostatin DNA damage 30 min before lysis. Potency, µM (top dose mostly 57.5 µM), for the others: top-dose activation, usual class: activators. 320,000 tested, 0.19% active. AID 485349, 2010; note: potency is the fitted concentration of half-maximal effect; % of control where 0% means no effect; nearly all actives have a fitted effect of over 45% in size
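hTERT-immortalized A-T patient fibroblasts (F2112), 500 cells/well in OPTI-MEM, 1% FBS, got compounds for 60 min, then NCS for 30 min at 37C. Lysates were then assayed for phospho-KAP-1 by AlphaLISA (anti-pKAP1 donor, anti-KAP1 acceptor beads), 6 hr at 25C.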
Mito fusion act: qHTS Assay for Small Molecule Inhibitors of Mitochondrial Division or Activators of Mitochondrial Fusion; S. cerevisiae fusion-defective mutant growth rescue, CellTiterGlo 48 h; Potency, µM (series often up to 46.1 µM), for inactives: top-dose growth rescue (activation), usual class: activators; 320,000 tested, 0.23% active; AID 485298, 2010; note: potency is the fitted concentration of half-maximal effect; % of control where 0% means no effect; nearly all actives have a fitted effect of over 45% in size
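Luminescent cell viability in 1536-well qHTS format served as the measure of rescued growth in ts fusion-mutant S. cerevisiae cultured on non-fermentable YPEG for 48 hours at 37C.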
GRP78 ERSR act: qHTS for Inducers of the Endoplasmic Reticulum Stress Response (ERSR) in Human Glioma: qHTS. U87-MG GRP78 promoter luciferase reporter, 16 h. Potency, µM, for inactives: at the highest dose activation, hits mostly activators. 420,000 tested, 0.02% active; note: potency is the fitted concentration of half-maximal effect; series mostly up to about 76 µM; % of control where 0% means no effect; nearly all actives have a fitted effect of over 35% in size
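Stably transfected U87-MG human glioma cells carrying a GRP78-based luminescent sensor were seeded at 1000 cells/well, pin-dosed with compounds and incubated 16 h. Luciferase reagent was then added, and end-point luminescence was read after 10 min at room temperature.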
MBNL1 CUG block: qHTS Assay for Inhibitors of MBNL1-poly(CUG) RNA binding | Potency, µM (top dose mostly 57.5 µM), without a hit: at the highest dose activity change, negative = inhibition, most hits filed as inhibitors | TR-FRET MBNL1-His/biotin-(CUG)12 binding, 665/545 ratio | Muscleblind-like protein 1 (Homo sapiens), Q9NR56 | AID 2675, 2010 | 280,000 tested, 0.036% active; active = well fitted inhibition curve with a large enough effect in the signal ratio, with a control signal flat, not every such curve was filed as active; inconclusive = small, poorly fitted or top-dose-only effect, or effect the other way, or a change in a side signal; inactive = no such curve, though single readings can be large or run the other way; the % refers to the signal ratio; note: potency is the fitted concentration of half-maximal effect; % is set by controls: 0 for no effect and ±100 for the full control effect
Target sequence (Q9NR56 whole entry, looked up): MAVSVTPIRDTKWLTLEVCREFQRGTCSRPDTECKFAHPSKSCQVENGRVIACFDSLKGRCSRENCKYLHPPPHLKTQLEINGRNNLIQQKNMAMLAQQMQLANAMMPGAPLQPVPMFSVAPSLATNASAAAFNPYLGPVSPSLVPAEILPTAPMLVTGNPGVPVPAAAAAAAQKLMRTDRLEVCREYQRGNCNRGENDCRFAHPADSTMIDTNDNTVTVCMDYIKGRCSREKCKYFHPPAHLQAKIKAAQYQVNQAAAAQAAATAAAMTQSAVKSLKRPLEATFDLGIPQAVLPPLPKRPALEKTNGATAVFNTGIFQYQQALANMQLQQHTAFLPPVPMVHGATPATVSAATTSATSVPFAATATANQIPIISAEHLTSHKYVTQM
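Compound titration spanned 92 nM–58 uM against the MBNL1-His/biotin-(CUG)12 complex. After 60 min at room temperature with 5 nM streptavidin-XL665 and 0.055 ng/ul terbium anti-His, ratiometric 665/545 nm emission (Ex 340 nm) normalized to controls.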
Starred values were filed as active, the others as inactive; i = inactive; ? = inconclusive; / = no result given; ! = repeats disagree; [ ] = another dose, or the depositor's remark. Unless noted, calls come from the whole dose curve; as a rule, active = well fitted curve in the direction sought with a large enough effect; inconclusive = small, poorly fitted or top-dose-only effect, or another doubt; inactive = no such curve, though single readings can be large; an effect the other way counts as inactive or inconclusive.

SMILES | TCR activator | ClpP mod | A-T KAP1 phos | Mito fusion act | GRP78 ERSR act | MBNL1 CUG block
O=C(COc1ccccc1C(=O)Nc1ccccc1F)Nc1ccc(Br)cc1 | / | -7.0% | / | / | -4.1% | /
Cc1ccc2oc(-c3ccc(C)c(NC(=O)COc4ccccc4C)c3)nc2c1 | / | ? | / | / | 5.0% | /
CCc1nc(Nc2cccc(O)c2)c2oc3ccccc3c2n1 | -2.3% | -11.3% | 1.3% | 27.5% | -5.2% | -2.0%
COCc1ccc(-c2c(-c3ccc(OC)cc3)oc(=O)c3cc(OC)c(OC)cc23)cc1 | 0.6% | 31.6µM* | -5.3% | / | -2.9% | /
CCCn1c(C(=O)OC)cc2c1ccn2-c1ccc(F)cc1 | 1.4% | 28.2µM* | 12.6% | -8.0% | 3.2% | 7.3%
Cc1cc(=O)[nH]c(SCC(=O)N2CCCC2)n1 | 2.3% | 22.4µM* | -7.9% | / | -2.2% | /
CC(C)(C)n1ncc2c(=O)n(Cc3ccccc3C#N)cnc21 | / | / | / | / | -4.4% | /
CCS(=O)(=O)c1ccccc1C(=O)Nc1ccc(-c2nc3ccccc3s2)cc1 | / | 4.7% | / | / | 4.0% | /
CCOC(=O)CSc1ccc(-c2nc3cc(C)c(C)cc3[nH]2)cn1 | -3.4% | 31.6µM* | -5.5% | -1.7% | ? | 45.4%
C[C@]12CCC3C(CC=C4C[C@@H](O)CC[C@@]43C)C1CCC2[C@]1(C)CCC(=O)O1 (some centres not stated) | 3.0% | -14.8% | 5.8% | 9.2% | -5.9% | 0.2%
CCCn1c(CCC(=O)O)ccc1-c1ccc(OC)cc1 | -34.5% | 28.2µM* | / | -3.3% | -2.4% | 4.5%
COC(=O)c1[nH]c2cccc(OC)c2c1NC(=O)C(C)N1CCC(C)CC1 (configuration not stated) | -3.6% | 31.6µM* | / | 2.6% | -7.6% | 14.3%
CCCCc1cc2c(=O)c(C(=O)OC)c[nH]c2cc1OCc1ccccc1 | / | / | / | / | -1.6% | /
Cc1cn2c(=O)cc(COc3cccc(NC(=O)c4ccc(C(C)(C)C)cc4)c3)nc2s1 | / | 28.2µM* | / | / | -2.1% | /
CCCC(=O)Nc1nc2nc(-c3ccccc3)cc(-c3ccccc3)n2n1 | -4.9% | 12.6µM* | 4.4% | 6.8% | -1.9% | -10.2%
O=C(CSc1cccc2cccnc12)NCc1ccco1 | -1.3% | 25.1µM* | -8.1% | -1.6% | -2.4% | 39.1%
COc1ccc(CN2CC[C@H]3C=CC[C@@H](C(=O)N4CCN(c5ccccc5)CC4)[C@H]3C2=O)cc1OC | / | 1.0% | / | / | -3.1% | /
Oc1ccc(Br)cc1C1C=C(c2ccc3c(c2)OCO3)NC(c2ccc(F)c(Br)c2)N1 (configuration not stated) | / | / | / | / | -6.6% | /
Cc1ccc(S(=O)(=O)c2c(N)n(/N=C/c3ccco3)c3nc4ccccc4nc23)cc1 | -38.9% | 8.91µM* | 1.6% | 27.3% | -0.6% | 22.9%
CCC(=O)N1c2ccccc2NC2=C(C(=O)CC(c3ccco3)C2)C1c1ccco1 (configuration not stated) | 5.7% | -10.0% | -4.8% | -2.3% | -3.6% | -1.0%
Cc1nc(C)c(C(=O)N2CCc3c(cnc(C)c3CNC(=O)c3cncs3)C2)s1 | / | / | / | / | -4.5% | /
Cc1ccc(C2=CC(=O)C[C@H](c3ccc4c(c3)OCO4)C2)cc1 | 8.3% | -0.7% | 2.0% | 3.98µM* | 1.3% | /
Brc1ccc(-c2nc3ccccc3s2)s1 | 18.5% | 28.2µM* | 8.9% | -0.4% | -1.4% | i
Cc1oc(-c2ccccc2NC(=O)c2ccsc2)nc1CN(C)Cc1ccc2c(c1)CCCN2C | / | / | / | / | 4.1% | /
